Experimental data: PubChem BioAssay (Tox21)
Records with an inconclusive call do not appear. The source made the active and inactive calls. Unless noted, calls follow the shape of the full dose curve.

Tests used:
[1] = Nuclear factor erythroid 2-related factor 2/antioxidant responsive element (Nrf2/ARE) small molecule agonists: qHTS cell viability counter screen in human keratinocytes (AID 1919968; active = well fitted curve in the direction sought with a large enough effect in the repeat runs; an effect the other way counts as inactive or inconclusive; also: nearly all actives have a fitted effect of over 55% in size)
Method in brief: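 KeratinoSens cells (HaCaT keratinocytes stably carrying an ARE-luciferase reporter) were seeded at 1,500 cells/well and rested 5 h at 37 C/5% CO2. They were then exposed to compounds in DMSO for 23 h. Viability was read by CellTiter-Fluor fluorescence after 1 h.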

[2] = Nuclear factor erythroid 2-related factor 2/antioxidant responsive element (Nrf2/ARE) small molecule agonists: luciferase reporter gene qHTS assay in human keratinocytes (AID 1919969); also: nearly all actives have a fitted effect of over 35% in size; also: potency is read from the fitted curve at half-maximal effect
[3] = molecular target: Gonadotropin-releasing hormone receptor (Homo sapiens) (UniProt P30968); test: Human gonadotropin-releasing hormone receptor (GnRHR) small molecule agonists, calcium flux assay in GnRHR-HEK293 cells (AID 1920063); also: nearly all actives have a fitted effect of over 35% in size
Chain of Gonadotropin-releasing hormone receptor (Homo sapiens) (P30968 whole entry, looked up): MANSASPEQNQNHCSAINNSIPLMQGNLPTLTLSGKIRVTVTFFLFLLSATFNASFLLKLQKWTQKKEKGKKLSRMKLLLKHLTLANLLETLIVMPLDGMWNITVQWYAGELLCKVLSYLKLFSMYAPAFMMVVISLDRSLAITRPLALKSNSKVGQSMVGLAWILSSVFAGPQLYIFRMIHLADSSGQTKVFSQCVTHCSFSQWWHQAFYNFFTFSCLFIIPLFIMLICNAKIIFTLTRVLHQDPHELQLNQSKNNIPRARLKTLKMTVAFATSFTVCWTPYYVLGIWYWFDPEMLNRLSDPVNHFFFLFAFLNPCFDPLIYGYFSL
Method in brief: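 HEK293 cells stably expressing human GnRHR were plated 18 h at 37 °C, loaded with calcium dye 1 h at 37 °C, then given compound in agonist mode; fluorescence (Ex/Em 480/540) read kinetically for 3 min at 1 s intervals.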

[4] = molecular target: KiSS-1 receptor (Homo sapiens) (UniProt Q969F8); test: Human kisspeptin (KISS1R) small molecule agonists, calcium flux assay in KISS1R-HEK293 cells (AID 1920064; active = well fitted curve in the direction sought with a large enough effect in the repeat runs; an effect the other way counts as inactive or inconclusive)
Chain of KiSS-1 receptor (Homo sapiens) (Q969F8 whole entry, looked up): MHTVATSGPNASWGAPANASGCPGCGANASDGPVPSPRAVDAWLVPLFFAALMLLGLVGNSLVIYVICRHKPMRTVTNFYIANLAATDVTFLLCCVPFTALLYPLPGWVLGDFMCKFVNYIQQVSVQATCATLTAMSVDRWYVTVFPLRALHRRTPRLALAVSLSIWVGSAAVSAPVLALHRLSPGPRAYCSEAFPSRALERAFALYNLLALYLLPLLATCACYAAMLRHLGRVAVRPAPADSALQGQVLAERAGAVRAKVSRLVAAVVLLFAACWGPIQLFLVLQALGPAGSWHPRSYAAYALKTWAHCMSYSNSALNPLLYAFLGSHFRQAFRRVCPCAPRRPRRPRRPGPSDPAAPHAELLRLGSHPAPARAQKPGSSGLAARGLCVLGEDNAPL
Method in brief: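 HEK293 cells stably expressing human KISS1R were plated 18 h at 37 °C, loaded with calcium dye for 1 h at 37 °C, then given compound by pin tool. Fluorescence (Ex/Em 480/540) was read kinetically for 3 min.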

[5] = G protein-coupled receptor (GPCR) small molecule agonists, calcium flux assay: HEK293 wild type cell line counter screen (AID 1920065)
Method in brief: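 Cells were plated and cultured 18 h at 37 C/5% CO2, then loaded with calcium dye for 1 h at 37 C. Compounds in DMSO were pin-transferred in agonist mode, and fluorescence (Ex/Em 480/540) was read kinetically for 3 min at 1 s intervals.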

[6] = p53 small molecule agonists, cell-based qHTS assay with human liver microsomes (AID 1963577)
Method in brief: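 p53RE-bla reporter cells were pre-incubated 5 h at 37 C, then treated with compounds plus human liver microsomes (0.5 mg/mL final) and NADPH (0.5 mg/mL final) for 16 h at 37 C. Beta-lactamase activity was read by LiveBLAzer fluorescence after 2 h at room temperature.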

[7] = p53 small molecule agonists, cell-based qHTS assay with rat liver microsomes (AID 1963578)
Method in brief: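 p53RE-bla cells were exposed to compounds together with rat liver microsomes (0.5 mg/mL final) and NADPH (0.5 mg/mL final) for 16 h at 37 C, then read by LiveBLAzer beta-lactamase fluorescence after 2 h at room temperature.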

[8] = p53 small molecule agonists, cell-based qHTS assay with human liver microsomes: qHTS cell viability counter screen (AID 1963579); also: nearly all actives have a fitted effect of over 45% in size
Method in brief: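 p53RE-bla cells (4,000/well) were pre-incubated 5 h at 37 C, then given compounds in DMSO plus human liver microsomes (0.5 mg/mL final) and NADPH (0.5 mg/mL final) for 16 h at 37 C. Viability was read by CellTiter-Glo luminescence.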

[9] = p53 small molecule agonists, cell-based qHTS assay with rat liver microsomes: qHTS cell viability counter screen (AID 1963580); also: nearly all actives have a fitted effect of over 45% in size
Method in brief: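 Intracellular ATP, by CellTiter-Glo luminescence, defines viability. HCT-116 p53RE-bla cells, 4,000 per well, were compound-treated in the presence of rat liver microsomes and NADPH for 16 h at 37 C.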

[10] = p53 small molecule agonists, cell-based qHTS assay: qHTS cell viability counter screen (AID 1963581); also: nearly all actives have a fitted effect of over 45% in size
Method in brief: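 p53RE-bla HCT-116 cells were exposed to compounds for 16 h at 37 C; after the beta-lactamase FRET read in the same wells, CellTiter-Glo was added and luminescence (intracellular ATP) read after 30 min at room temperature.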

[11] = p53 small molecule agonists, cell-based qHTS assay (AID 1963582; active = well fitted activation curve with a large enough effect in the signal ratio in the repeat runs, not every such curve was filed as active; the % refers to the signal ratio)
Method in brief: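 p53RE-bla beta-lactamase reporter cells rested 5 h at 37 C/5% CO2, then received compounds in DMSO by pin transfer and were incubated 16 h at 37 C. LiveBLAzer B/G FRET substrate was loaded for 2 h at room temperature before fluorescence reading.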

[12] = molecular target: 5-hydroxytryptamine receptor 2A (Homo sapiens) (UniProt P28223); test: 5-hydroxytryptamine receptor 2A (HTR2A) small molecule antagonists, cell-based qHTS assay (AID 1963586); also: nearly all actives have a fitted effect of over 45% in size; also: potency is read from the fitted curve at half-maximal effect
Chain of 5-hydroxytryptamine receptor 2A (Homo sapiens) (P28223 whole entry, looked up): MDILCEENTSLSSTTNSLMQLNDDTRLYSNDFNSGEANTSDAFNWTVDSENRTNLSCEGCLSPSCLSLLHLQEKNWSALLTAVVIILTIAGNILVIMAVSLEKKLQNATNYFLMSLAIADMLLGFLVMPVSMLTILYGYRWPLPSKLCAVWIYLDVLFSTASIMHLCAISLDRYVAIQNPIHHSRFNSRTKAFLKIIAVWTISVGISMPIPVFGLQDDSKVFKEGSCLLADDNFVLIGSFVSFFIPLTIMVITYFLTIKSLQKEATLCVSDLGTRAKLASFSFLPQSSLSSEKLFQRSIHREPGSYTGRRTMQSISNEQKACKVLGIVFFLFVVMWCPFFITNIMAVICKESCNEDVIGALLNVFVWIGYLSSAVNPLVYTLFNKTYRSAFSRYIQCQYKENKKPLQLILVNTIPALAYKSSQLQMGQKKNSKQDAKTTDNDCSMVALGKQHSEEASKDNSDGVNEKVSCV
Method in brief: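 Antagonist-mode intracellular calcium assay: DOI (4 nM) added after 5 min compound pre-incubation at room temperature to dye-loaded HTR2A-CHO cells. Fluorescence followed for 3 min, sampled every second.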

[13] = molecular target: 5-hydroxytryptamine receptor 2A (Homo sapiens) (UniProt P28223); test: 5-hydroxytryptamine receptor 2A (HTR2A) small molecule agonists, cell-based qHTS assay (AID 1963587); also: nearly all actives have a fitted effect of over 30% in size
Method in brief: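 Kinetic calcium-flux fluorescence (2 min, 1 sec intervals) after compound addition in agonist mode. HTR2A-CHO cells were cultured 18 h, then dye-loaded 1 h at 37 C.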

[14] = molecular target: Muscarinic acetylcholine receptor M1 (Homo sapiens) (UniProt P11229); test: Cholinergic receptor muscarinic 1 (CHRM1) small molecule antagonists, cell-based qHTS assay (AID 1963588); also: nearly all actives have a fitted effect of over 40% in size; also: potency is read from the fitted curve at half-maximal effect
Chain of Muscarinic acetylcholine receptor M1 (Homo sapiens) (P11229 whole entry, looked up): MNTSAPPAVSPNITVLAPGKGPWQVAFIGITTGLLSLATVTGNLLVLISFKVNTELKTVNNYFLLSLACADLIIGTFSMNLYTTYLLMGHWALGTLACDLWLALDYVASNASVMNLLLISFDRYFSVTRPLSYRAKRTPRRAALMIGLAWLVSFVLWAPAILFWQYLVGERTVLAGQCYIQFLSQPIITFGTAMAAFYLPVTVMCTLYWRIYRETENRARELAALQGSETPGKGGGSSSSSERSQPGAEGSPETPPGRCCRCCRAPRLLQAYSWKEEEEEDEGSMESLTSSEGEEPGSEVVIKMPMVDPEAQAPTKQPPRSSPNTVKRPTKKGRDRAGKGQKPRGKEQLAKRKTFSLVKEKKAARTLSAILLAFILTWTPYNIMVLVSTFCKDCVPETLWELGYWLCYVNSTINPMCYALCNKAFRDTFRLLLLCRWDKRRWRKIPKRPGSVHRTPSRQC
Method in brief: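 CHRM1-CHO calcium-flux assay, antagonist mode. Cells were seeded 18 h, dye-loaded 1 h at 37 C and given compound for 5 min at RT, then acetylcholine was added at 50nM. FDSS fluorescence was read 3 min; 15 concentrations, three runs.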

[15] = molecular target: Muscarinic acetylcholine receptor M1 (Homo sapiens) (UniProt P11229); test: Cholinergic receptor muscarinic 1 (CHRM1) small molecule agonists, cell-based qHTS assay (AID 1963589); also: nearly all actives have a fitted effect of over 35% in size
Method in brief: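 CHO cells stably expressing human CHRM1, seeded 18 h at 37 C/5% CO2, dye-loaded 1 h at 37 C, then given compound in agonist mode; intracellular calcium fluorescence read kinetically at 1 s intervals. Fifteen concentrations, three independent runs.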

[16] = cAMP Responsive Elements (CRE) small molecule agonists, cell-based qHTS assay (AID 1963590)
Method in brief: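 CRE-bla HEK 293T cells in DMEM with 10% dialyzed FBS, NEAA, pyruvate and 25 mM HEPES were plated 18 h at 37 C/5% CO2, then exposed to compounds in DMSO for 3 h before LiveBLAzer B/G FRET substrate addition.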

[17] = molecular target: D(2) dopamine receptor (Homo sapiens) (UniProt P14416); test: Dopamine D2 receptor (DRD2) small molecule antagonists, cell-based qHTS assay (AID 1963595; active = well fitted inhibition curve with a large enough effect in the signal ratio in the repeat runs, with a control signal flat; the % refers to the signal ratio)
Chain of D(2) dopamine receptor (Homo sapiens) (P14416 whole entry, looked up): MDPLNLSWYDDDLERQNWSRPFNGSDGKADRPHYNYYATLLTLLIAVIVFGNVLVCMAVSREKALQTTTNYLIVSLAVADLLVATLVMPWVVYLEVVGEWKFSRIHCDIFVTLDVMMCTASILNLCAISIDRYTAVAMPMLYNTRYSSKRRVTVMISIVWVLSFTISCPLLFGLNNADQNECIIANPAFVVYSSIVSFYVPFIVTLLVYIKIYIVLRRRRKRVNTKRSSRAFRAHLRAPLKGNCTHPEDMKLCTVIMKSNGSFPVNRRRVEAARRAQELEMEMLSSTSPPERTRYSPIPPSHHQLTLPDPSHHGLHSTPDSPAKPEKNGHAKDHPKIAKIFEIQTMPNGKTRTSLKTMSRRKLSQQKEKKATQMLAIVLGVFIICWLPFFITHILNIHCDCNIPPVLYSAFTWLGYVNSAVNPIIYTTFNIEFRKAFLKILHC
Method in brief: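 In this cell-based antagonist screen, compounds act for 10 min at room temperature before a 30 min challenge with 12 nM quinpirole and 200 nM NKH477. cAMP is quantified by HTRF competition in DRD2-HEK293 cells containing 0.1 mM Ro20-1724.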

[18] = molecular target: Beta-2 adrenergic receptor (Homo sapiens) (UniProt P07550); test: Adrenergic beta2 receptor (ADRB2) small molecule antagonists, cell-based qHTS assay (AID 1963592); also: series mostly up to about 92 µM; nearly all actives have a fitted effect of over 50% in size
Chain of Beta-2 adrenergic receptor (Homo sapiens) (P07550 whole entry, looked up): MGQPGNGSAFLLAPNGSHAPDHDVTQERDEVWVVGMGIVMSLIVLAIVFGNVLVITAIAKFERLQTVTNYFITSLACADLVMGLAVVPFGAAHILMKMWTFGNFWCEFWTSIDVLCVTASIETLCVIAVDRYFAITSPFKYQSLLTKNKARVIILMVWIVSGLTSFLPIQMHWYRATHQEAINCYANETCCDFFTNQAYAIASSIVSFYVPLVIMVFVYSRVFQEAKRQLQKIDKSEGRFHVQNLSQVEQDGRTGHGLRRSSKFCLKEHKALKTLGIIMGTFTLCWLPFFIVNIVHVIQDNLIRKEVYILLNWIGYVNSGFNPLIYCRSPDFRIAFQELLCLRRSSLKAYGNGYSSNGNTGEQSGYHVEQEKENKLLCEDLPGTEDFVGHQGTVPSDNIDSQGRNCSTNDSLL
Method in brief: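 Cells (CHO, stable ADRB2 overexpression) incubated 18-20hr at 37C; compounds added from DMSO; agonist mix (1nM isoproterenol, 100uM IBMX, 25uM Ro-20-1724) added; 0.5hr RT; d2-cAMP and anti-cAMP-cryptate added; 1hr RT; 665/615 nm read.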

[19] = molecular target: D(2) dopamine receptor (Homo sapiens) (UniProt P14416); test: Dopamine D2 receptor (DRD2) small molecule agonists, cell-based qHTS assay (AID 1963594); also: nearly all actives have a fitted effect of over 35% in size
Method in brief: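 cAMP accumulation in DRD2-HEK293 cells measured by HTRF after 1 h detection; compounds added 10 min before NKH477 (200nM […]) forskolin-analogue stimulation, 30 min at room temperature, with Ro20-1724 present at 0.1 mM final.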

[20] = cAMP Responsive Elements (CRE) small molecule antagonists, cell-based qHTS assay (AID 1963591; active = well fitted inhibition curve with a large enough effect in the signal ratio in the repeat runs, not every such curve was filed as active; the % refers to the signal ratio)
Method in brief: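 CRE-bla HEK293T cells were plated 18 h at 37 °C/5% CO2, pinned with compound in DMSO, then stimulated with NKH477 at 0.25 uM final for 3 h. LiveBLAzer B/G FRET substrate was added and plates incubated 2 h at room temperature.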

Measured: Potency

COC(=O)[C@H]1[C@H]2C[C@@H]3c4[nH]c5cc(OC)ccc5c4CCN3C[C@H]2C[C@@H](OC(=O)COc2ccc(OC)cc2)[C@@H]1OC
inactive: [1] | [2] | [3] | [4] | [5] | [6] | [7] | [8] | [9] | [10] | [11] | [12] | [13] | [14] | [15] | [16] | [17]

Cc1c(F)cc2c(=O)c(C(=O)O)cn3c2c1CCC3C (stereo not given)
inactive: [1] | [2] | [3] | [4] | [5] | [6] | [7] | [8] | [9] | [10] | [11] | [12] | [13] | [14] | [15] | [18] | [19] | [17]

Oc1cc(O)c(Cl)cc1Cl
active: [2] 55800 nM
inactive: [1] | [3] | [4] | [5] | [6] | [7] | [8] | [9] | [10] | [11] | [12] | [13] | [14] | [15] | [20] | [19] | [17]

CC(C)C[C@@H]1[C@H](c2ccccc2)OC(=O)N1CCCN1CCCCCC1
inactive: [1] | [2] | [3] | [4] | [5] | [6] | [7] | [8] | [9] | [10] | [11] | [13] | [14] | [15] | [20] | [18] | [19] | [17]
active: [12] 2590 nM

CC(=O)c1ccc(C(C)=O)cc1
inactive: [1] | [2] | [3] | [4] | [5] | [6] | [7] | [8] | [9] | [10] | [11] | [12] | [13] | [14] | [15] | [20] | [18] | [19]

CN1CCCN=C1COC(=O)C(O)(c1ccccc1)C1CCCCC1 (stereo not given)
active: [14] 11.6 nM
inactive: [1] | [2] | [3] | [4] | [5] | [6] | [7] | [8] | [9] | [10] | [11] | [12] | [13] | [15] | [20] | [18] | [19] | [17]

CCCCC1CCCCC(=O)O1 (stereo not given)
inactive: [1] | [2] | [3] | [4] | [5] | [6] | [7] | [8] | [9] | [10] | [11] | [12] | [13] | [14] | [15] | [20] | [18] | [19] | [17]

CCCn1cnc2c1c(=O)n(CCCCC(C)=O)c(=O)n2C
inactive: [1] | [2] | [3] | [4] | [5] | [6] | [7] | [8] | [9] | [10] | [11] | [12] | [13] | [14] | [15] | [18] | [19]

C=C(C)c1ccccc1
inactive: [1] | [2] | [3] | [4] | [5] | [6] | [7] | [8] | [9] | [10] | [11] | [12] | [13] | [14] | [15] | [20] | [18] | [17]

CCCCC(CC)COC(=O)CCCCCCCCC(=O)OCC(CC)CCCC (stereo not given)
inactive: [1] | [2] | [3] | [4] | [5] | [6] | [7] | [8] | [9] | [10] | [11] | [12] | [13] | [14] | [16] | [20] | [18]

CCC1(C)C(=O)N(Cl)C(=O)N1Cl (stereo not given)
inactive: [1] | [2] | [3] | [4] | [5] | [6] | [7] | [8] | [9] | [10] | [11] | [12] | [13] | [14] | [16] | [20] | [18] | [19] | [17]

CCOc1ccc2ccccc2c1C(=O)N[C@@H]1C(=O)N2[C@@H]1SC(C)(C)[C@@H]2C(=O)O
inactive: [1] | [2] | [3] | [4] | [5] | [6] | [7] | [8] | [9] | [10] | [11] | [12] | [13] | [14] | [16] | [20] | [18] | [19] | [17]

Clc1cccnc1
inactive: [1] | [2] | [3] | [4] | [5] | [6] | [7] | [8] | [9] | [10] | [11] | [12] | [13] | [14] | [16] | [20] | [18] | [19] | [17]

C=C(C)C(=O)OCCN(C)C
inactive: [1] | [2] | [3] | [4] | [5] | [6] | [7] | [8] | [9] | [10] | [11] | [12] | [13] | [14] | [16] | [20] | [18] | [19] | [17]

CCCCCCn1c(=O)c2c(ncn2C)n(C)c1=O
inactive: [1] | [2] | [3] | [4] | [5] | [6] | [7] | [8] | [9] | [10] | [11] | [12] | [13] | [14] | [16] | [20] | [18] | [19] | [17]
